Source: PubChem BioAssay (NCATS)
Values joined by “and” are separate entries in the source; they are usually repeats but may differ in a detail not shown here. Equal values may be shown once. Records with an inconclusive call do not appear. Active and inactive are the calls of the source. The call rests on the fitted dose curve; in most records, active means well fitted curve in the direction sought with a large enough effect; inconclusive means small, poorly fitted or top-dose-only effect, or another doubt; inactive means no such curve, though single readings can be large; an effect the other way counts as inactive or inconclusive.

Experiments:
[1] = target: Cellular tumor antigen p53 (Homo sapiens) (UniProt P04637); assay: Primary qHTS for small molecule compounds that upregulate eGFP-tagged delta133p53alpha (in N-terminal) cells. (AID 2060322); conditions: NCI-H358 eGFP-delta133p53alpha fluorescence, 24 h; activation: hits give high values;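 further: series mostly up to about 56 µM; 0% = DMSO vehicle and 100% = reference activator; nearly all actives have a fitted effect of over 75% in size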
Sequence of Cellular tumor antigen p53 (Homo sapiens) (P04637 whole entry, looked up): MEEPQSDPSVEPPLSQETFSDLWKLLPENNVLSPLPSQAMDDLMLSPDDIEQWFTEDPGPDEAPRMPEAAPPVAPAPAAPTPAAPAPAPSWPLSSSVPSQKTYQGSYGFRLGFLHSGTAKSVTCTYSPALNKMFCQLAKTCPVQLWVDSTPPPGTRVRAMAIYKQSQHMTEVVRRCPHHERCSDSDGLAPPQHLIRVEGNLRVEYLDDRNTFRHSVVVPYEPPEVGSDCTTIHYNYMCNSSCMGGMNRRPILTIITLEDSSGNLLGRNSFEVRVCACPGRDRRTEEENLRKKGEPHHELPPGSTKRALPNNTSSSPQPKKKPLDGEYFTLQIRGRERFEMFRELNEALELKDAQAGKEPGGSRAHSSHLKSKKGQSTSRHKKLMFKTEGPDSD
Method in brief: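 NCI-H358 cells pre-induced 24 h with 10 ng/ml doxycycline to express N-terminal eGFP-delta133p53alpha, then dosed 24 h at 37C without doxycycline; fixed, Hoechst-stained, GFP intensity by laser scanning cytometry, normalized to DMSO (0%) and 57.5 uM 5-azacytidine (100%).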

[2] = target: Aldehyde dehydrogenase, mitochondrial (Homo sapiens) (UniProt P05091); assay: qHTS for Inhibitors of the Aldehyde Dehydrogenase Family (ALDH2) Primary screen (AID 2061308);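 further: plate controls were vehicle for no effect and reference inhibitor for full effect; nearly all actives have a fitted effect of over 55% in size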
[3] = target: Retinaldehyde dehydrogenase 3 (Homo sapiens) (UniProt P47895); assay: qHTS for Inhibitors of the Aldehyde Dehydrogenase Family (ALDH1A3) Validation screen (AID 2061312); further: on the % scale 0 is the no-effect control and ±100 the full control effect; nearly all actives have a fitted effect of over 45% in size
[4] = target: Retinaldehyde dehydrogenase 3 (Homo sapiens) (UniProt P47895); assay: qHTS for Inhibitors of the Aldehyde Dehydrogenase Family (ALDH1A3) Primary screen (AID 2061315);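 further: plate controls were DMSO vehicle for no effect and reference inhibitor for full effect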
[5] = BET inhibitor-based combinations targeting novel dependencies in MECOM-rearranged (r) AML: SET-2 cell line (AID 2202231); conditions: SET-2 AML cells viability, CellTiter-Glo luminescence, 48 h; viability: hits give low values, concentration not given here; further: potency means the concentration at half of the fitted maximal effect; nearly all actives have a fitted effect of over 35% in size
Method in brief: (§1)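 500 cells/well; 11-pt dose curve; 48 h, standard incubator; CellTiter-Glo luminescence after 15 min RT; DMSO/empty-well normalization; AUC plus Z-AUC (mean-centered within each line).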

[6] = BET inhibitor-based combinations targeting novel dependencies in MECOM-rearranged (r) AML: OCI-AML3 cell line (AID 2202232); conditions: Potency: OCI-AML3 viability; further: potency means the concentration at half of the fitted maximal effect; nearly all actives have a fitted effect of over 35% in size
Method in brief: as §1

[7] = BET inhibitor-based combinations targeting novel dependencies in MECOM-rearranged (r) AML: MV-4-11 cell line (AID 2202233); further: potency means the concentration at half of the fitted maximal effect; nearly all actives have a fitted effect of over 45% in size
Method in brief: (§2)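 Cells were plated at 500 per well and exposed to each drug across an 11-point dose range for 48 hr at standard incubator conditions. Viability was read by CellTiter-Glo luminescence, and activity was expressed as AUC and per-cell-line Z-transformed AUC.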

[8] = BET inhibitor-based combinations targeting novel dependencies in MECOM-rearranged (r) AML: HNT-34 cell line (AID 2202234); further: potency means the concentration at half of the fitted maximal effect; nearly all actives have a fitted effect of over 35% in size
Method in brief: as §2

CN(C)c1nc(Cc2ccc(NC(=O)c3ccc(C(F)(F)F)cc3)cc2)nc(N(C)C)c1CC(=O)O
inactive: activation [1] -14.6% and -1.43% | Potency [2] | Potency [3] | Potency [4]

CC(C)(O)c1ccc2c(c1)ncn2-c1cccc(-c2ccccc2C#N)c1
inactive: activation [1] -12.4% | Potency [2] | Potency [3] | Potency [4]

O=C(NCc1ccc(OC(F)(F)F)cc1)C1c2ccccc2C(=O)N1C1CCOCC1 (stereo unspecified)
inactive: activation [1] -5.73% | Potency [2] | Potency [3] | Potency [4]

O=C(O)Cn1nnc(-c2ccc(CN(CCCCOc3ccc(CN4CCCC4)cc3)CCc3ccccc3)cc2)n1
inactive: activation [1] 7.16% | Potency [2] | Potency [3] | Potency [4]

Cc1ccccc1NC(=O)Nc1ccc(CN2C(=O)N([C@@H](CC(C)C)C(=O)N[C@@H](CC(=O)O)c3ccccc3)C(=O)C2(C)C)cc1
inactive: activation [1] -2.86% | Potency [2] | Potency [3] | Potency [4]

CC(C)[C@@H]1C(=O)N(S(C)(=O)=O)[C@@H]2CCN(C(=O)/C=C/CN3CCCCC3)[C@H]21
inactive: activation [1] 8.11% | Potency [2] | Potency [3] | Potency [4]

O=c1cc(N2CCOCC2)nc2c3ccccc3ccn12
inactive: activation [1] 6.21% | Potency [2] | Potency [3] | Potency [4]

Fc1ccc(-c2cncc(CN3CCN(c4cccc5c4OCCO5)CC3)c2)cc1
inactive: activation [1] -10% | Potency [2] | Potency [3] | Potency [4]

CN1CC2CN(c3ccc4oc5ccccc5c(=O)c4c3)CC2C1 (stereo unspecified)
inactive: activation [1] 0.955% | Potency [2] | Potency [3] | Potency [4]

Nc1ncnc2c1c(-c1ccc(Oc3ccccc3)cc1)nn2[C@@H]1CCCNC1
inactive: activation [1] 20% | Potency [2] | Potency [3] | Potency [4]

COc1cnc(-n2cnc(C)n2)c2[nH]cc(C(=O)C(=O)N3CCN(C(=O)c4ccccc4)CC3)c12
inactive: activation [1] 3.34% | Potency [2] | Potency [3] | Potency [4]

COc1ccc(NC(=O)c2ccc(C(=N)N(C)C)cc2)c(C(=O)Nc2ccc(Cl)cn2)c1
inactive: activation [1] -8.59% | Potency [2] | Potency [3] | Potency [4]

Oc1ccc2nc(CN3CCC(Cc4ccccc4F)CC3)[nH]c2c1
inactive: activation [1] -1.91% | Potency [2] | Potency [3] | Potency [4]

C[C@@H](O)[C@H](NC(=O)c1ccc(C#Cc2ccc(CN3CCOCC3)cc2)cc1)C(=O)NO
inactive: activation [1] -6.68% | Potency [2] | Potency [3] | Potency [4]

On1ncc(C2CCNCC2)c1-c1cccc(-c2ccccc2)c1
inactive: activation [1] -8.11% | Potency [2] | Potency [3] | Potency [4]

CC(c1ncncc1F)C(O)(Cn1cncn1)c1ccc(F)cc1F (stereo unspecified)
inactive: activation [1] 0.477% | Potency [2] | Potency [3] | Potency [4]

CCOc1ccc(CCNC(=O)c2cc3sc(Cl)cc3n2C)cc1OCC
inactive: activation [1] -10.5% | Potency [2] | Potency [3] | Potency [4]

Cc1noc(C)c1-c1cc(O)cc(C(O)c2ccccc2)c1 (stereo unspecified)
inactive: activation [1] 10.1% | Potency [2] | Potency [3] | Potency [4]

O=C(CSc1nc2c(c(=O)n1-c1ccccc1)SCC2)Nc1ccc(-c2ccccc2)cn1
inactive: activation [1] 11.5% | Potency [2] | Potency [3] | Potency [4]

N=C(N)c1ccc2nc(-c3cc(CC(=O)NC(CC(=O)O)C(=O)O)cc(-c4cc(S(N)(=O)=O)ccc4O)c3O)[nH]c2c1 (stereo unspecified)
inactive: activation [1] -8.59% | Potency [2] | Potency [3] | Potency [4]

CCOc1cc(CC(=O)NC(CC(C)C)c2ccccc2N2CCCCC2)ccc1C(=O)O (stereo unspecified)
inactive: activation [1] -4.3% | Potency [2] | Potency [3] | Potency [4]

COc1ccc(-c2nc(-c3ccc(-c4cccc(Cl)c4)o3)[nH]c2-c2ccc(OC)cc2)cc1
inactive: activation [1] -3.82% | Potency [2] | Potency [3] | Potency [4]

CC1(C)CC=C(C#Cc2ccccc2)c2cc(/C=C/c3ccc(C(=O)O)cc3)ccc21
inactive: activation [1] -5.73% | Potency [2] | Potency [3] | Potency [4]

O=C(c1ccccn1)c1cnn2c(-c3ccncc3)ccnc12
inactive: activation [1] -7.16% | Potency [2] | Potency [3] | Potency [4]

CCOC(=O)c1ccc(N(C)c2csc(-c3ccccc3)n2)cc1
inactive: activation [1] 0% | Potency [2] | Potency [3] | Potency [4]

COc1cccc(C(=O)N2CCN(C(=O)COc3cccc(C)c3)CC2)c1OC
inactive: activation [1] 4.77% | Potency [2] | Potency [3] | Potency [4]

O=S(=O)(NC1CCC(c2cc(F)ccc2F)(S(=O)(=O)c2ccc(Cl)cc2)CC1)C(F)(F)F (stereo unspecified)
inactive: activation [1] -16.2% | Potency [2] | Potency [3] | Potency [4]

COc1cc2c(cc1-c1c(C)noc1C)ncc1[nH]c(=O)n([C@H](C)c3ccccn3)c12
active: Potency [5] 1.32 µM
inactive: activation [1] 5.5% and 9.55% and -13.4% | Potency [2] | Potency [3] | Potency [4]

Cc1noc2c1-c1ccccc1C(c1ccc(Cl)cc1)=N[C@H]2CC(N)=O
active: Potency [5] 2.35 µM | Potency [6] 1.32 µM | Potency [7] 525 nM | Potency [8] 1.48 µM
inactive: activation [1] 32.4% | Potency [2] | Potency [3] | Potency [4]
